Compound activity (PubChem BioAssay)
NPC1 promoter act: qHTS Assay for NPC1 Promoter Activators | AID 485313, 2010 | Huh7 NPC1 promoter luciferase reporter, 24 h | Potency, µM (titrated, usually from 9.22 µM), for inactives: top-dose activation, most hits filed as activators | 2.4% of 320,000 active; also: % of control where 0% means no effect; nearly all actives have a fitted effect of over 60% in size
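Huh7 cells stably carrying NPC1 promoter–luciferase, plated in Opti-MEM with 10% FBS for 2 h, were exposed to compound in DMSO for 24 h at 37 °C; luciferase reagent was added for 10 min and luminescence read.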
Rab9 prom act: qHTS Assay for Rab9 Promoter Activators; Huh7 Rab9 promoter-luciferase reporter, luminescence, 24 h; Potency, µM (titrated, usually from 9.22 µM), inactives show top-dose activation, negative = inhibition, hits mostly activators; 2.8% of 320,000 active; also: % of control where 0% means no effect; nearly all actives have a fitted effect of over 60% in size
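Promoter activation is measured as luciferase luminescence in Huh7 cells stably transfected with a Rab9 promoter–luciferase construct, following 24 h compound exposure at 37 °C and 10 min reagent incubation at ambient temperature.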
FLuc counter: qHTS profiling assay for firefly luciferase inhibitor/activator using purifed enzyme and Km concentrations of substrates (counterscreen for miR-21 project). Potency, µM (series often up to 57.5 µM), for inactives: at the top dose activity change, negative = inhibition, most hits filed as inhibitors. Luciferin 4-monooxygenase (Photinus pyralis), P08659. purified FLuc, Km substrates, luminescence inhibition. AID 588342, 2011. 6.9% of 360,000 active;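 also: plate controls were vehicle for no effect and reference inhibitor for full effect; nearly all actives have a fitted effect of over 55% in size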
Target sequence (P08659 whole entry, looked up): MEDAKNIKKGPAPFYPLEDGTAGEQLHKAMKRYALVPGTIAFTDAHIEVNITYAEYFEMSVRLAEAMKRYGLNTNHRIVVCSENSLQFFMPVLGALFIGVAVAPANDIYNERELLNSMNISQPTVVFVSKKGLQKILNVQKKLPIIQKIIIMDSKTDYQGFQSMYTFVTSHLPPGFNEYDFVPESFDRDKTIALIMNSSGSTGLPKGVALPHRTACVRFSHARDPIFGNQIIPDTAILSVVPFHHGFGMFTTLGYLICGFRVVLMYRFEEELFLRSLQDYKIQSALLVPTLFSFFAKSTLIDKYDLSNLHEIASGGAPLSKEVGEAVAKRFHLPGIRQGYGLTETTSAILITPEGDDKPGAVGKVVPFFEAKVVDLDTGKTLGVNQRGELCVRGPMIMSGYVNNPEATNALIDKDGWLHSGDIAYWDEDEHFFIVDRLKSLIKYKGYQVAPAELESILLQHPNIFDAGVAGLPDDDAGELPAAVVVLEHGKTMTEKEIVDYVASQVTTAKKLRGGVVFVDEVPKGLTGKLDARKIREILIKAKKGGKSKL
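Biochemical qHTS of compounds, final roughly 60 µM downward over six points, against 10 nM purified firefly luciferase using Km concentrations of substrates (10 uM D-luciferin, 10 uM ATP) in Tris acetate pH 7.5 buffer; luminescence output.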
ELG1 genotox: qHTS screen for small molecules that induce genotoxicity in human embryonic kidney (HEK293T) cells expressing luciferase-tagged ELG1; HEK293T ELG1-luciferase reporter, luminescence, 16 h; Potency, µM (highest dose often 46 µM), without a hit: at the top dose activity change, positive = activation, usual class: activators; 1.3% of 330,000 active; AID 504466, 2011; also: % of control where 0% means no effect; nearly all actives have a fitted effect of over 60% in size
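HEK293T cells expressing luciferase-tagged ELG1 were exposed to compound or DMSO vehicle for 16 hr at 37 °C and 5% CO2. Luciferase activity was then measured with ONE-Glo after 30 min at room temperature.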
SMN2 splice up: qHTS Assay for Enhancers of SMN2 Splice Variant Expression | Potency, µM (doses to about 46.1 µM), inactives show top-dose activity change, positive = activation, actives largely listed as activators | HEK293 SMN2-luciferase splicing reporter, luminescence, 30-36 h | 2.8% of 210,000 active; also: % of control where 0% means no effect; nearly all actives have a fitted effect of over 55% in size
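qHTS luciferase splicing reporter: luminescence rises when SMN2 exon 7 is included in transfected HEK293 cells. Compound exposure lasted 30-36 h at 37C, with 4.5 mM final sodium butyrate as control, followed by a ONE-Glo read.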
* marks the source's active call; other numbers are inactive results; u = inconclusive; x = no result shown; [ ] = another dose, or the depositor's remark. This is a sample that favours compounds with a hit; in the whole collection about 7.5% have one here. Calls follow the shape of the dose curve; as a rule, active = well fitted curve in the direction sought with a large enough effect; inconclusive = small, poorly fitted or top-dose-only effect, or another doubt; inactive = no such curve, though single readings can be large; an effect the other way counts as inactive or inconclusive. Potency is read from the fitted curve at half-maximal effect.

SMILES | NPC1 promoter act | Rab9 prom act | FLuc counter | ELG1 genotox | SMN2 splice up
CCOc1ccc(-c2noc(CCC(=O)O)n2)cc1 | -4% | -13% | 12µM* | 6% | 11%
CCCCN(C(=O)CSc1cc(C)c2ccccc2n1)c1c(N)n(Cc2ccccc2)c(=O)[nH]c1=O | -1% | -4% | 3% | -1% | 28%
CN(C)/C=N/c1ncnc2c1cnn2-c1ccc(C(F)(F)F)cn1 | 2.5µM* | u | 11µM* | u | 14µM*
O=C(O)c1cccc(-n2c(O)c(C=C3N=c4ccccc4=N3)sc2=S)c1 | -7% | -4% | 13µM* | -9% | x
Cc1ccc(C)c(NC(=O)Cn2c(-c3nonc3N)nc3ccccc32)c1 | x | x | -1% | x | -6%
O=c1[nH]ncn1-c1ccc(Br)cc1 | 0% | -2% | 3% | 4% | x
CC(=O)c1cccc(NC(=O)CC2Oc3ccc(C)cc3NC2=O)c1 (configuration not stated) | 1% | -3% | 0% | -11% | -10%
CNc1nc(N)c([N+](=O)[O-])c(NCc2ccccc2)n1 | -5% | -11% | 3% | 17% | x
COc1ccccc1S(=O)(=O)NCc1ccc(C(=O)NC(C)c2ccccn2)cc1 (configuration not stated) | 1% | 0% | 5% | 1% | x
Cc1ccc(Cn2ccc(-c3cnc(-c4ccccc4)s3)n2)cc1 | u | u | 11µM* | u | -43%
CCn1ccc(C(=O)Nc2ccc(Cl)cn2)n1 | 3.2µM* | 4µM* | 19µM* | u | u
CC(=O)Nc1ccc2nc(NC(=O)COc3ccccc3)sc2c1 | 14% | 8% | -17% | 0% | 10%
CC(=O)c1sc(N/N=C/c2cccc(O)c2)nc1C | 10% | u | 9.5µM* | u | x
O=C(CN1C(=O)/C(=C/c2ccccc2)SC1=S)NC1CCS(=O)(=O)C1 (configuration not stated) | -8% | 0% | -18% | -1% | x
O=C(OC1CCOC1=O)c1cc(-c2ccc(Br)cc2)nc2ccccc12 (configuration not stated) | -2% | 1% | 19µM* | -1% | 8%
COc1ccc(-c2cc(C(=O)Nc3ccc(S(=O)(=O)Nc4ncccn4)cc3)c3ccccc3n2)cc1 | 4% | 3% | 4.8µM* | 15% | x
Cc1ccc(C2=NN(S(C)(=O)=O)C(c3ccc4nccnc4c3)C2)cc1 (configuration not stated) | u | u | u | u | 13µM*
Cc1ccc(N(CC(=O)N2CCCCCC2)S(C)(=O)=O)cc1Cl | 6% | -1% | 0% | -3% | x
N/C(=N\OC(=O)c1ccc(F)cc1)c1nonc1N | -2% | -8% | 1.5µM* | 4% | 11%
O=[N+]([O-])c1ccc(N/N=C\c2cccn2-c2ccccc2)nc1 | -5% | -4% | -2% | -6% | -54%
CC(=O)Nc1sc(N/N=C/c2ccc(C)cc2)nc1-c1ccc(C)cc1 | 7% | 4% | 8.5µM* | 10% | x
COc1ccc2c3n([n+]([O-])c2c1)CCN=C3c1ccc(C)cc1 | 6% | 9% | u | 9% | x
O=C(NCc1ccco1)c1ccc2ccccc2c1 | u | u | 13µM* | 11% | 17%
CCCn1cnc2cc(NCc3ccccn3)ccc21 | 3.2µM* | 3.2µM* | 12µM* | u | 13µM*
COc1cc(OC)cc(C(=O)Nc2cc(-c3nc4ccccc4[nH]3)ccc2C)c1 | x | x | 7.6µM* | x | 0%
SMILES | NPC1 promoter act | Rab9 prom act | FLuc counter | ELG1 genotox | SMN2 splice up
Cc1cc(-n2c(C)cc(C(=O)COc3cc(F)ccc3[N+](=O)[O-])c2C)no1 | -6% | 0% | x | 1% | x
Cc1ccc(O)c(C=Nc2cc(C)ccc2O)c1 | 0% | 0% | -7% | 0% | 17%
CCC(=O)N(Cc1cc(=O)[nH]c2ccccc12)c1cccc(C)c1 | -5% | -3% | 4% | 0% | -4%
Cc1cc(C)n(-c2ccc(C(=O)Nc3ccc(N4CCOCC4)cc3)cc2)n1 | 18% | 9% | -13% | -18% | -64%
O=C(NCCCn1ccnc1)/C(=C/c1ccc(F)cc1)NC(=O)c1ccccc1 | -4% | -1% | 0% | -6% | x
Cc1cccc(/C(N)=N/OC(=O)c2ccc3c(c2)OCO3)c1 | 2.8µM* | 2.8µM* | 0.19µM* | 9.2µM* | 25µM*
CN(C(=O)COC(=O)/C=C/c1ccc(Cl)c(Cl)c1)c1c(N)n(Cc2ccccc2)c(=O)[nH]c1=O | -1% | -3% | 4% | -1% | x
Cc1ccc(CNC(=O)c2c[nH]n3c(=O)c(Cc4ccc(F)cc4Cl)c(C)nc23)cc1 | x | x | u | x | -9%
Cc1ccc2oc(-c3cccc(NC(=O)c4ccc(Br)o4)c3C)nc2c1 | 10% | -3% | 7.6µM* | 25% | -19%
O=C(Nc1nccs1)c1ccc2c(c1)C(=O)N(Cc1cccnc1)C2=O | 1% | 2% | 24µM* | -4% | x
Cc1nc(NC(=O)/C=C/c2ccc(F)cc2)sc1C(=O)N(C)C | 0% | -5% | 17µM* | 7% | 27%
O=C(c1cc2ccccc2oc1=O)N(Cc1ccc(F)cc1)C1CCS(=O)(=O)C1 (configuration not stated) | u | 3.2µM* | 19µM* | u | x
CCOC(=O)Cc1csc(NC(=O)CSc2nnc(C(C)C)n2CC)n1 | -5% | -6% | 0% | -1% | 8%
CCOc1ccc(C(C)NC(=O)c2ccccc2F)cc1 (configuration not stated) | 1% | -2% | -8% | -1% | -20%
COc1ccc2[nH]c3c(NCCC4=CCCCC4)ncnc3c2c1 | -23% | -16% | 11µM* | -3% | -34%
CCOC(=O)c1nc2sc3c(c2c(=O)[nH]1)CCC(C)C3 (configuration not stated) | -5% | -2% | 17µM* | 1% | x
Nc1nc(-c2ccc(NC(=O)c3ccco3)cc2)cs1 | 0.71µM* | 0.79µM* | 0.67µM* | u | x
Cc1cc(C)nc(SCc2cn3ccccc3n2)n1 | 16% | 18% | u | -5% | x
CCOC(=O)C1CCN(C(=O)COC(=O)c2ccc([N+](=O)[O-])o2)CC1 | -2% | 0% | 4% | 1% | x
O=C(O)CSCC(=O)N1CCCN(c2ccc(C(F)(F)F)cn2)CC1 | 0% | -1% | 5% | -1% | x
CC(=O)Oc1ccc2occ(-c3ccccc3)c2c1 | u | -2% | 19µM* | -4% | x
CCN(CC)c1ccc(NC(=O)c2ccccc2OCC(=O)OC)cc1 | 17% | 19% | 21µM* | -1% | 12%
CC1(C)CC(=O)C(C(C2=C(O)CC(C)(C)CC2=O)c2ccc([N+](=O)[O-])cc2)C(=O)C1 (configuration not stated) | 1% | 2% | 0% | 5% | x
O=C(Nc1nnc(SCc2ccc(F)cc2)s1)c1ccc2ncsc2c1 | u | u | u | u | 13µM*
Cc1cccc(/C=N/n2c(C)cc(C)c(C#N)c2=O)c1 | -3% | 1% | -6% | 1% | 6%
